KB-V1 cytotox – KB-V1 MDR subline cytotoxicity | KB-V1 MDR cells viability, CellTiter-Glo, 72 h | Potency, µM (titrated, usually from 46.1 µM), actives largely listed as cytotoxic | 400,000 tested, 3.4% active | AID 1347076; also: % is scaled to controls: 0 for no effect and ±100 for the full control effect; nearly all actives have a fitted effect of over 60% in size
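KB-V1 cells (P-gp-expressing MDR subline of KB-3-1) in phenol-red-free DMEM with 10% FBS were exposed to library compounds over a concentration series for 72 h at 37 degrees C. Viability read by CellTiter-Glo luminescence; concentration-effect curves fitted after normalization.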
HT1080 IDH1KD tx – toxicity to HT-1080 IDH1 knockdown cells (counter line). Potency, µM (highest dose often 46.1 µM), inactives show at the highest dose activity, negative = toxicity, usual class: cytotoxic. 360,000 tested, 2% active. HT-1080 IDH1 knockdown viability, ATP luminescence, 48 h. AID 686971;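 also: 0% = DMSO wells and -100% = cell-free medium wells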
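% activity derives from luminescence (CellTiter-Glo), normalised to DMSO and no-cell wells. HT-1080-IDH1KD cells, 750/well, had 48 h compound exposure at 37 °C.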
HT1080NT lethal – kills 2HG-producing HT-1080-NT fibrosarcoma cells; HT-1080-NT fibrosarcoma viability, CellTiter-Glo ATP luminescence, 48 h; Potency, µM (highest dose often 46.1 µM), inactives show at the highest dose activity, negative = less viability, hits mostly cytotoxic; 360,000 tested, 1.6% active;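 also: NT is the 2HG producing partner of a matched IDH1 knockdown line; 0% = DMSO-treated cells and -100% = media-only wells without cells; nearly all actives have a fitted effect of over 55% in size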
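Read-out is CellTiter-Glo luminescence after 10 minutes at room temperature, following 48 hours' compound treatment of HT-1080-NT cells (750 cells/well, RPMI, 5% FBS, 37 degrees C).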
KB-3-1 cytotox – KB-3-1 parental cell cytotoxicity | Potency, µM (doses to about 46.1 µM), usual class: cytotoxic | 400,000 tested, 1.4% active | AID 1347075 | KB-3-1 viability, CellTiter-Glo ATP luminescence, 72 h; also: % is scaled to controls: 0 for no effect and ±100 for the full control effect; nearly all actives have a fitted effect of over 60% in size
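Here the drug-naive KB-3-1 line serves as comparator for MDR sub-line selectivity; cells received compound titrations, 72 h at 37 °C, then CellTiter-Glo readout.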
MCF10A rerep – inducers of DNA re-replication in MCF 10A breast cells. MCF 10A DNA re-replication, Hoechst nuclear intensity, 48 h. 350,000 tested, 2.9% active. Potency, µM (doses to about 46.1 µM), for the others: top-dose activity, positive = re-replication, hits mostly activators; also: % of control where 0% means no effect; nearly all actives have a fitted effect of over 50% in size
SW480 rerep – induces DNA re-replication in SW480 colon adenocarcinoma cells | SW480 DNA re-replication, Hoechst DNA content imaging, 48 h | Potency, µM (series often up to 46.1 µM), for inactives: at the top dose re-replication activation, hits mostly activators | 340,000 tested, 1.8% active | AID 624297; also: % of control where 0% means no effect; nearly all actives have a fitted effect of over 55% in size
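Readout is total intensity of Hoechst-stained nuclei, excited at 405 nm and collected at 500-530 nm. Compound treatment lasted 48 hr at 37 C in 5% CO2 before staining.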
Active calls of the source: *; i = inactive; ? = inconclusive; / = no result given; [ ] = another dose, or the depositor's remark. Most compounds without a hit are left out; they make up all but 8% or so of the library. Calls follow the shape of the dose curve; as a rule, active = well fitted curve in the direction sought with a large enough effect; inconclusive = small, poorly fitted or top-dose-only effect, or another doubt; inactive = no such curve, though single readings can be large; an effect the other way counts as inactive or inconclusive. Potency is read from the fitted curve at half-maximal effect.

SMILES	KB-V1 cytotox	HT1080 IDH1KD tx	HT1080NT lethal	KB-3-1 cytotox	MCF10A rerep	SW480 rerep
Cc1ccc2c(CN3CCN(S(=O)(=O)/C=C/c4ccccc4)CC3)cc(=O)oc2c1	i	11%	2%	i	-3%	0%
COc1cc(C2Oc3cc(C4Oc5cc(O)cc(O)c5C(=O)C4O)ccc3OC2CO)ccc1O (stereo not given)	i	?	-1%	i	26µM*	17%
CCCOC(=O)c1ccc(Oc2cn[nH]c2-c2ccc(OC)cc2O)cc1	?	18µM*	21µM*	?	?	?
CCCCCCC(=O)N1CCC(c2nc3c(nnn3Cc3ccccc3Cl)c(=O)[nH]2)CC1	i	11µM*	13µM*	i	0%	15%
O=C(N=Nc1c(O)[nH]c2ccc(Br)cc12)c1ccccc1-n1cccc1	3.3µM*	2.2µM*	2.8µM*	5.2µM*	?	?
CCCCn1c(=N)n(CC(O)COc2ccccc2)c2ccccc21 (stereo not given)	21µM*	?	?	?	1%	?
CCOCC(=O)N1CCC(Cc2ccccc2)CC1	i	0%	9%	i	0%	-5%
COC(=O)c1ccc2c(=O)n(CCCCCC(=O)N3CCN(c4ccccc4)CC3)c(=O)[nH]c2c1	?	-7%	4%	?	15µM*	-3%
COc1ccc(-c2coc3cc4oc(=O)c5ccccc5c4cc23)cc1F	?	?	?	?	?	2.5µM*
Cc1ccc(CN(C(=O)COc2cc(C)c(Cl)c(C)c2)c2ccccn2)o1	i	/	/	i	/	/
N#Cc1cnc2cc(-c3ccccc3)nn2c1N	2.6µM*	?	?	?	13%	-19%
COc1ccc(Br)cc1CN1CCN(C(=O)c2cccc(F)c2)CC1	i	-4%	-1%	i	15%	-11%
Cc1cc(C)n2nc(SCC(=O)c3cc(C)n(CC4CCCO4)c3C)nc2n1 (stereo not given)	?	-14%	-2%	i	19%	0%
O=C(c1ccc(Cl)c(Cl)c1)N1CCC(=O)N([C@H](COCc2ccc(Cl)cc2)Cc2ccccc2)CC1	21µM*	26µM*	?	?	/	/
COc1ccccc1-c1noc(-c2ccc(N3CCN(C)CC3)c([N+](=O)[O-])c2)n1	i	/	/	i	/	/
C=CCn1c(C)cc(C(=O)Cn2ncc(Cl)c(Cl)c2=O)c1C	?	3.3µM*	?	?	5.8µM*	2.9µM*
Brc1ccccc1-c1nnc(CSc2nncn2-c2ccccc2)o1	i	1%	-2%	i	9%	2%
c1ccc(-n2c(-c3ccncc3)nnc2-c2ccco2)cc1	i	-4%	4%	i	10%	-5%
Cc1nc(SCC(=O)N2CCN(c3ccccn3)CC2)c(C#N)c(C)c1C	7.3µM*	7%	8%	i	1%	-8%
COc1cccc(CNC(=O)CCc2c(C)nc3c(c(C)nn3-c3ccc(C)c(C)c3)c2C)c1	?	/	/	i	/	/
C(=C\c1ccccc1)/CN1CCN(C(CCc2ccccc2)c2nnnn2-c2ccc3c(c2)OCCO3)CC1 (stereo not given)	i	?	?	i	/	/
Cn1c(=O)c(C(=O)COC(=O)c2cc(-c3ccco3)nc3ccccc23)c(N)n(Cc2ccccc2)c1=O	/	/	/	/	23µM*	?
CCCCC#Cc1cncc(C(=O)NN)c1	i	-19%	-11%	i	7%	?
CC(CCc1ccccc1)NC(=O)COc1cc(F)ccc1[N+](=O)[O-] (stereo not given)	i	0%	-4%	i	6%	6%
CCCCOc1ccc(CNC(=S)N/N=C/c2ccc(OC)c(OC)c2)cc1	18µM*	0%	0%	?	5%	?
SMILES	KB-V1 cytotox	HT1080 IDH1KD tx	HT1080NT lethal	KB-3-1 cytotox	MCF10A rerep	SW480 rerep
NC(=O)c1cnn2c(C(F)(F)F)cc(-c3ccccc3)nc12	?	-4%[9.24 µM]	-12%	i	7%	-9%
O=C(NNC(=S)Nc1ccc(Cl)cc1)c1ccccc1OC(F)F	3.3µM*	?	?	18µM*	17%	?
COc1ccc(-c2cc3nc(C)cc(N)n3n2)cc1	?	16µM*	?	?	2%	-7%
CCOc1ccc(CCNC(=O)CCCc2nnc3n(CC)c(=O)c4sccc4n23)cc1OCC	i	/	/	i	/	/
O=C1CCC/C1=C\c1ccccc1	i	4%	-2%	i	-1%	-1%
CC(=NO)c1ccc2c(c1)Cc1cc([N+](=O)[O-])ccc1-2	7.3µM*	-3%	3%	15µM*	9%	2%
O=C(NCc1ccccc1F)C1CCN(c2nn3cc(-c4ccc(F)cc4)nc3s2)CC1	i	/	/	i	/	/
NNc1nc2c(-c3ccc(F)cc3)nnn2c2ccccc12	i	-27%	-25%	i	23µM*	?
COc1ccc(-c2nc(NC(=O)c3cc(C(C)(C)C)nn3C)sc2C)cc1	2.3µM*	?	16µM*	i	15µM*	16µM*
CCCn1c(COc2cccc(C)c2)nc2ccccc21	i	/	/	i	/	/
Cc1ccc(C)c(N2CCN(C(=O)c3csc4ccccc34)CC2)c1	?	-8%	-12%	?	16µM*	3%
COc1cccc(NC(=O)Cn2c(=O)n(-c3ccccc3)c(=O)c3ccc(C(=O)NCc4ccc5c(c4)OCO5)cc32)c1	i	/	/	i	/	/
Cc1ccc2nc3c(cc(C(=O)NCc4ccco4)c(=N)n3Cc3ccco3)c(=O)n2c1	i	4%	-5%	i	?	24%
CCOC(=O)N1C(=O)[C@](CC)(c2ccccc2)N1C(=O)OCC	i	5%	13%	i	16µM*	?
O=C(N/C=C/c1ccccc1)c1cccc([S+](=O)([O-])Nc2ccccc2F)c1	?	/	/	i	/	/

Screens from PubChem.
